PubChem BioAssay (Tox21)
Records with an inconclusive call do not appear. Where a call stands in place of a potency, no number is given. Active and inactive are the calls of the source. Calls follow the shape of the dose curve; as a rule, active = well fitted curve in the direction sought with a large enough effect in the signal ratio in the repeat runs (not every such curve was filed as active); inconclusive = weak or mixed curves, or a change in a side signal; inactive = no such curve, though single readings can be large or run the other way; the % refers to the signal ratio.

Assay: qHTS assay to identify small molecule agonists of the NFkB signaling pathway (AID 1159509)
Conditions: NFkB-bla ME-180 cells, beta-lactamase FRET ratio, 5 h; series mostly up to 61 µM
Text: National Center for Advancing Translational Sciences [NCATS]
NIH Chemical Genomics Center [NCGC]
U.S. Environmental Protection Agency [EPA]
National Institutes of Environmental Health Sciences [NIEHS]
National Toxicology Program [NTP]
U.S. Food and Drug Administration [FDA]
Transcription factors and their stimulated target gene expression play pivotal roles across many cellular processes including responses to environmental stimuli. Proper regulation of associated pathways is critical to maintain cell health and function. Constitutive activation of transcription factor pathways has been implicated in tumors as it may block cellular functions such as apoptosis and lead to invasion and metastasis. One important transcription factor that stimulates gene expression in response to cytokines, UV radiation, and other stimuli is nuclear factor-kappa B (NFkB). To measure activation of the NFkB pathway, the CellSensor NFkB-bla ME-180 cell line (Life Technologies, Carlsbad, CA) that stably expresses beta-lactamase reporter gene under the regulation of a NF-kB response element was used. This assay allows measurement of the NFkB pathway activity induced by compounds in a ME-180 cell line. This system quantitates NF-kB activity using a FRET-based assay system where beta-lactamase expression disrupts FRET, allowing for fluorescent measurement of activity. This cell line has been used to screen the Tox21 10K compound library and to identify compounds that induce the NFkB pathway activity.
Tox21 Assay Protocol Summary:
NFkB-bla ME-180 cells were dispensed at 2,000 cells/6 uL of assay medium per well into black wall/clear-bottom 1536-well plates using a Multidrop Combi (ThermoFisher Scientific, Waltham, MA) dispenser. After the assay plates were incubated at 37 C and 5% CO2 for an overnight, 23 nL of compounds dissolved in DMSO, positive controls or DMSO only was transferred to the assay plate by a Pintool station (Kalypsys, San Diego, CA). The assay plates were incubated at 37 C and 5% CO2 for 5 hr. One uL of LiveBLAzer B/G FRET substrate (Life Technologies) was added using a Flying Reagent Dispenser (Aurora Discovery, San Diego, CA) and the plates were incubated at room temperature for 1.5 hr. Fluorescence intensity (405 nm excitation, 460 nm and 530 nm emissions) was measured using an Envision plate reader (PerkinElmer, Shelton, CT).

SMILES | Potency
O=C(O)CCc1nc(-c2ccccc2)c(-c2ccccc2)o1 | inactive
O=C1c2ccccc2C(=O)N1CCc1noc(-c2ccc(CN3CCCCCC3)s2)n1 | inactive
CCN(CC)CCNC(=O)COc1ccc(OC)cc1 | inactive
Nc1cccc2c1CN(C1CCC(=O)NC1=O)C2=O (stereo not given) | inactive
CCCCCCCCCI | inactive
C=C(C)C(=O)OCCCCCCCCCCCCC | inactive
CC(=O)OCC[N+](C)(C)C | inactive
COc1ccccc1NC(=O)c1cc2ccccc2cc1O | inactive
NCCNCCO | inactive
Cc1cccc(N(C)C(=S)Oc2ccc3c(c2)CCC3)c1 | inactive
c1ccc2sc(SN(C3CCCCC3)C3CCCCC3)nc2c1 | inactive
O=C(O)CCC(=O)C(=O)O | inactive
COc1ccccc1N1CCN(CCCCNC(=O)c2ccc(-c3ccc(C(C)=O)cc3)cc2)CC1 | inactive
CC(C)c1nc(CN(C)C(=O)N[C@H](C(=O)N[C@@H](Cc2ccccc2)C[C@H](O)[C@H](Cc2ccccc2)NC(=O)OCc2cncs2)C(C)C)cs1 | inactive
CCOC(=O)/C=C/C(=O)OCC | inactive
CNC(=O)c1cnn(-c2nc(N)c3ncn([C@@H]4O[C@H](CO)[C@@H](O)[C@H]4O)c3n2)c1 | inactive
O=C1C(=O)c2ccccc2C(O)=C1C1CCC(c2ccc(Cl)cc2)CC1 (stereo not given) | inactive
CC[N+](CC)(CCNC(=O)C(=O)NCC[N+](CC)(CC)Cc1ccccc1Cl)Cc1ccccc1Cl | inactive
Oc1cccc(O)c1O | inactive
CCC=CC#N | inactive

SMILES | Potency
Clc1ccc(Nc2nnc(Cc3ccncc3)c3ccccc23)cc1 | inactive
N#CCc1ccc(Cl)cc1Cl | inactive
CCCCN(CCN(CCCC)C(=O)N1CCOCC1)C(=O)N1CCOCC1 | inactive
CCCCCC[C@@H](O)C/C=C\CCCCCCCC(=O)OCC(O)CO (stereo not given in full) | inactive
Cc1c(C)c2c(c(C)c1OC(=O)CCC(=O)OCCO)CC[C@@](C)(CCC[C@H](C)CCC[C@H](C)CCCC(C)C)O2 | inactive
Cc1ccc(OC(=O)c2ccccc2O)cc1 | inactive
CCCCCC#CC(=O)OC | inactive
O=C1Cc2ccccc2N1c1c(Cl)cccc1Cl | inactive
NC1[C@H]2CN(c3nc4c(cc3F)c(=O)c(C(=O)O)cn4-c3ccc(F)cc3F)C[C@@H]12 (stereo not given in full) | inactive
Cc1cc2c(OCC(CNC(C)(C)C)OC(=O)c3ccccc3)cccc2[nH]1 (stereo not given) | inactive
CC(C)(c1ccccc1)c1ccccc1 | inactive
O=c1c(O)c(-c2ccc(O)cc2)oc2cc(O)cc(O)c12 | inactive
CC1CC(C)C(=O)C1=O (stereo not given) | inactive
Cc1cc(C)c(N)cc1C | inactive
CC(CCC(=O)O)C(=O)O (stereo not given) | inactive
CCCCCCCCOc1ccc(C(=O)O)cc1 | inactive
c1ccc2c(c1)CCc1ccccc1N2 | inactive
Oc1c(I)cc(I)c2cccnc12 | inactive
CC(C)(C)CC(=O)OCC(=O)[C@@]1(O)CC[C@H]2[C@@H]3CCC4=CC(=O)C=C[C@]4(C)[C@H]3[C@@H](O)C[C@@]21C | inactive
C=CC(=O)[O-].C=CC(=O)[O-].[Zn+2] | inactive
